# Laboratory results taken from paper PMC11006913.
# How the values were obtained:
# Assay in all cases: PBM; 200 nM protein, PBS
# Settings in all cases: dsDNA, one strand shown
# HOXA7 [1] = target: HOXA7 (Homo sapiens, UniProt P31268 116-202)
# HOXA7 [2] = target: HOXA7 (Homo sapiens, UniProt P31268 116-202, W177C)
# HOXC10 = HOXC10 (Homo sapiens, UniProt Q9NYD6 254-340)
# Sequence of HOXC10 (Q9NYD6 254-340): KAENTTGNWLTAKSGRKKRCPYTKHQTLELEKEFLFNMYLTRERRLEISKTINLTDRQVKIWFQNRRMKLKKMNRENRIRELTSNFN
# Sequence of HOXA7 (Homo sapiens, UniProt P31268 116-202, W177C) (P31268 116-202 W177C): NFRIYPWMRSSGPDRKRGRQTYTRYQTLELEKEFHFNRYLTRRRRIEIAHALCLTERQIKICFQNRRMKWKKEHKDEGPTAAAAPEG
# Sequence of HOXA7 (Homo sapiens, UniProt P31268 116-202) (P31268 116-202): as the sequence (P31268 116-202 W177C) above, with C62W counted along it
sequence,measurement,setting,value
ACCTAATC,binding signal,HOXA7 [1],"9.7 upbm affinity estimate (log intensity, higher = more binding, comparable within an allelic series)"
same,binding signal,HOXA7 [2],"8.88 upbm affinity estimate (log intensity, higher = more binding, comparable within an allelic series)"
CCATTACA,binding signal,HOXA7 [1],"10.6 upbm affinity estimate (log intensity, higher = more binding, comparable within an allelic series)"
same,binding signal,HOXA7 [2],"8.97 upbm affinity estimate (log intensity, higher = more binding, comparable within an allelic series)"
AGGCTCTC,binding signal,HOXA7 [1],"8.46 upbm affinity estimate (log intensity, higher = more binding, comparable within an allelic series)"
same,binding signal,HOXA7 [2],"8.32 upbm affinity estimate (log intensity, higher = more binding, comparable within an allelic series)"
AGGTCAGA,binding signal,HOXA7 [1],"8.56 upbm affinity estimate (log intensity, higher = more binding, comparable within an allelic series)"
same,binding signal,HOXA7 [2],"8.58 upbm affinity estimate (log intensity, higher = more binding, comparable within an allelic series)"
CACATAAC,binding signal,HOXA7 [1],"9.46 upbm affinity estimate (log intensity, higher = more binding, comparable within an allelic series)"
same,binding signal,HOXA7 [2],"8.81 upbm affinity estimate (log intensity, higher = more binding, comparable within an allelic series)"
AGAGACTG,binding signal,HOXA7 [1],"8.18 upbm affinity estimate (log intensity, higher = more binding, comparable within an allelic series)"
same,binding signal,HOXA7 [2],"8.35 upbm affinity estimate (log intensity, higher = more binding, comparable within an allelic series)"
AAGGCTAC,binding signal,HOXA7 [1],"8.53 upbm affinity estimate (log intensity, higher = more binding, comparable within an allelic series)"
same,binding signal,HOXA7 [2],"8.49 upbm affinity estimate (log intensity, higher = more binding, comparable within an allelic series)"
GATTAAAC,binding signal,HOXA7 [1],"9.54 upbm affinity estimate (log intensity, higher = more binding, comparable within an allelic series)"
same,binding signal,HOXA7 [2],"8.63 upbm affinity estimate (log intensity, higher = more binding, comparable within an allelic series)"
AGCTCGGA,binding signal,HOXA7 [1],"8.37 upbm affinity estimate (log intensity, higher = more binding, comparable within an allelic series)"
same,binding signal,HOXA7 [2],"8.35 upbm affinity estimate (log intensity, higher = more binding, comparable within an allelic series)"
CGGGTGCC,binding signal,HOXA7 [1],"8.6 upbm affinity estimate (log intensity, higher = more binding, comparable within an allelic series)"
same,binding signal,HOXA7 [2],"8.41 upbm affinity estimate (log intensity, higher = more binding, comparable within an allelic series)"
AGGAGCCT,binding signal,HOXA7 [1],"8.33 upbm affinity estimate (log intensity, higher = more binding, comparable within an allelic series)"
same,binding signal,HOXA7 [2],"8.35 upbm affinity estimate (log intensity, higher = more binding, comparable within an allelic series)"
CCTGTGTC,binding signal,HOXA7 [1],"8.55 upbm affinity estimate (log intensity, higher = more binding, comparable within an allelic series)"
same,binding signal,HOXA7 [2],"8.53 upbm affinity estimate (log intensity, higher = more binding, comparable within an allelic series)"
GCAAGCTA,binding signal,HOXA7 [1],"8.39 upbm affinity estimate (log intensity, higher = more binding, comparable within an allelic series)"
same,binding signal,HOXA7 [2],"8.42 upbm affinity estimate (log intensity, higher = more binding, comparable within an allelic series)"
CCTTATAA,binding signal,HOXA7 [1],"9.62 upbm affinity estimate (log intensity, higher = more binding, comparable within an allelic series)"
same,binding signal,HOXA7 [2],"8.88 upbm affinity estimate (log intensity, higher = more binding, comparable within an allelic series)"
CAATTGCG,binding signal,HOXA7 [1],"9.48 upbm affinity estimate (log intensity, higher = more binding, comparable within an allelic series)"
same,binding signal,HOXA7 [2],"8.54 upbm affinity estimate (log intensity, higher = more binding, comparable within an allelic series)"
AGAAGGCG,binding signal,HOXA7 [1],"8.35 upbm affinity estimate (log intensity, higher = more binding, comparable within an allelic series)"
same,binding signal,HOXA7 [2],"8.41 upbm affinity estimate (log intensity, higher = more binding, comparable within an allelic series)"
AGTAGCCG,binding signal,HOXA7 [1],"8.51 upbm affinity estimate (log intensity, higher = more binding, comparable within an allelic series)"
same,binding signal,HOXA7 [2],"8.43 upbm affinity estimate (log intensity, higher = more binding, comparable within an allelic series)"
CACGGAAG,binding signal,HOXA7 [1],"8.42 upbm affinity estimate (log intensity, higher = more binding, comparable within an allelic series)"
same,binding signal,HOXA7 [2],"8.45 upbm affinity estimate (log intensity, higher = more binding, comparable within an allelic series)"
GAAGGGAC,binding signal,HOXA7 [1],"8.46 upbm affinity estimate (log intensity, higher = more binding, comparable within an allelic series)"
same,binding signal,HOXA7 [2],"8.39 upbm affinity estimate (log intensity, higher = more binding, comparable within an allelic series)"
GCTCGGTA,binding signal,HOXA7 [1],"8.46 upbm affinity estimate (log intensity, higher = more binding, comparable within an allelic series)"
same,binding signal,HOXA7 [2],"8.43 upbm affinity estimate (log intensity, higher = more binding, comparable within an allelic series)"
CTGAAGGC,binding signal,HOXA7 [1],"8.34 upbm affinity estimate (log intensity, higher = more binding, comparable within an allelic series)"
same,binding signal,HOXA7 [2],"8.31 upbm affinity estimate (log intensity, higher = more binding, comparable within an allelic series)"
AGATATGG,binding signal,HOXC10,"10.7 upbm affinity estimate (log intensity, higher = more binding, comparable within an allelic series)"
ACCCCCCT,binding signal,HOXA7 [1],"8.3 upbm affinity estimate (log intensity, higher = more binding, comparable within an allelic series)"
same,binding signal,HOXA7 [2],"8.32 upbm affinity estimate (log intensity, higher = more binding, comparable within an allelic series)"
TTACACAA,binding signal,HOXC10,"10.5 upbm affinity estimate (log intensity, higher = more binding, comparable within an allelic series)"
GTCATGAA,binding signal,HOXC10,"10.8 upbm affinity estimate (log intensity, higher = more binding, comparable within an allelic series)"
GCTTTCGA,binding signal,HOXA7 [1],"8.45 upbm affinity estimate (log intensity, higher = more binding, comparable within an allelic series)"
same,binding signal,HOXA7 [2],"8.45 upbm affinity estimate (log intensity, higher = more binding, comparable within an allelic series)"
TAATTCAA,binding signal,HOXA7 [1],"9.8 upbm affinity estimate (log intensity, higher = more binding, comparable within an allelic series)"
same,binding signal,HOXA7 [2],"8.74 upbm affinity estimate (log intensity, higher = more binding, comparable within an allelic series)"
ATGCCATA,binding signal,HOXC10,"11 upbm affinity estimate (log intensity, higher = more binding, comparable within an allelic series)"
